High-throughput results from PubChem BioAssay.
TTR transcr act: activators of transthyretin transcription. activation, % at 16.7 µM. AID 1117267. hit rate 1.3% among 92,000. SH-SY5Y TTR promoter Gaussia luciferase, luminescence; 100% = recombinant luciferase protein wells;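 active = activation above the mean of all tested compounds plus 3 SD, cut at about 9.5% in these data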;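 note: cells exposed to compounds for one day before reading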
Of the large screens only hits and unclear results are named; the others gave an inactive call. Only a selection was taken, and hits are over-represented in it overall.

CNC(=O)[C@@H]1CC=C[C@@H]2CCN(c3ccccc3)C(=O)[C@@H]21	none
CCCCOCCCNC(=O)C[C@@H]1C[C@]2(C(=O)OCC)CCC3=C2N(CCC3)C1=O	none
CCOC(=O)C(C)NC(=O)C(NC(=O)C1CCC(CC)CC1)C(C)C (configuration not stated)	TTR transcr act 10
O=C(OCC#CCSc1nnc(-c2cccc3ccccc23)o1)c1ccc(SC(F)(F)F)cc1	none
CC[C@]12c3[nH]c4cc(-c5ccco5)ccc4c3CCN1C(=O)[C@@H](CC(=O)NCCC1=CCCCC1)C[C@@H]2C(=O)N1CCN(C(=O)C2CC2)CC1	none
CCOc1cc(C(=O)NC(C)CC)cc(OCC)c1OCC (configuration not stated)	none
CC(=O)N(Cc1ccco1)C1(C(=O)NC2CCCCC2)CCCCC1	TTR transcr act 10
C=CCN(C(=O)c1csnn1)C(C(=O)NCc1ccc(F)cc1)c1ccccc1F (configuration not stated)	none
C/C=C\C=C/C(=O)Nc1cccc(C2=NOC3(C2)C[C@H](C(N)=O)N(C(=O)c2ccc(OC)cc2)C3)c1 (some centres not stated)	TTR transcr act 16.0
CCOc1ccc(NC(=O)C(NC(=O)C2CCC(C)CC2)C(C)C)cc1 (configuration not stated)	none
COc1ccc(CN2CCN(S(=O)(=O)c3ccccc3)CC2)c(OC)c1	none
O=C(N[C@@H](Cc1ccc(Br)cc1)C(=O)O)OCC1c2ccccc2-c2ccccc21	none
O=C(CCCc1ccccc1)N1CCN(C2CCCCC2)CC1	none
Cc1ccc(CN2CCCCC(NC(=O)c3ccc(N(C)C)cc3)C2=O)cc1 (configuration not stated)	none
CC(C)OC(=O)C1C(=O)CC(C)(O)C(C(=O)OC(C)C)C1c1cccnc1 (configuration not stated)	TTR transcr act 12
CCc1nccn1CC(=O)c1ccc(O)c(O)c1	none
O=C(COC(=O)c1cc[n+]([O-])cc1)Nc1ccccc1Sc1ccccc1	none
C[C@@H]1CCCCCCCCC(=O)OCCN(C(=O)OC(C)(C)C)[C@H](C)CCCCCCCCC(=O)OCCN(C(=O)OC(C)(C)C)[C@H](C)CCCCCCCCC(=O)OCCN(C(=O)OC(C)(C)C)[C@H](C)CCCCCCCCC(=O)OCCN1C(=O)OC(C)(C)C	TTR transcr act 19.0
Cn1nc(CC(=O)NC2CCCCCC2)c2ccccc2c1=O	none
O=C(Cc1csc(-c2ccccc2)n1)NCC(=O)Nc1ccc(F)c(F)c1F	none
COc1cc(OC)cc(C(=O)N2CCN(C3CCCCC3)CC2)c1	none
O=C(CN1C(=O)NC(CCc2ccccc2)C1=O)N1CCCCCC1 (configuration not stated)	none
O=C(c1ccc(COCC(F)(F)F)o1)N1CCCCCC1	none
O=C1c2ccccc2-c2ccc(P(=O)(O)O)cc21	none
CCN1C(=NCCCOC(C)C)N[C@@H](c2ccccc2)[C@H](C(=O)OC)[C@H]1C	TTR transcr act 12
O=C(CNC(=O)c1[nH]cnc1C(=O)N[C@@H](Cc1ccccc1)C(=O)OCc1ccccc1)OCc1ccccc1	none
C=CCN1[C@@H](C)[C@H](c2ccccc2)Oc2cccc(N3CCCC(C)C3)c2S1(=O)=O (some centres not stated)	none
CCn1c2ccc(CC(=O)O)cc2c2cc(CC(=O)O)ccc21	none
CC(=O)c1cnn(-c2ccc(Cl)c(Cl)c2Cl)c1C	none
COc1ccc(NC(=O)C2CC(=O)N(c3ccccc3F)C2)cc1S(=O)(=O)N1CCCCC1 (configuration not stated)	none
CCc1ccc(Nc2nc(C)cc(C)c2C(N)=O)cc1	none
O=C(NNc1nc2ccccc2o1)c1ccccc1	none
CC1CC(C)CN(C(=O)c2cccc(NC(=O)CC3SC(N4CCCCC4)=NC3=O)c2)C1 (configuration not stated)	none
COc1cccc(C(=O)NCc2cccnc2)c1	none
COCCNC(=O)C1Cc2c(-c3ccc(NC(C)=O)cc3)ccnc2O1 (configuration not stated)	none
COc1ccc(C(=O)NCCCc2ccccc2)cc1	none
OCC1OC(c2ccc(OCc3ccccc3)cc2OCc2ccccc2)C(O)C1O (configuration not stated)	none
CC(=O)CSc1nnc(CN2C(=O)CSc3ccc(C(F)(F)F)cc32)n1C	none
O=C(O)C1CCC(CNS(=O)(=O)c2ccccc2)CC1 (configuration not stated)	none
CC(=O)NCC(=O)N(Cc1ccco1)C1(C(=O)NC2CCCCC2)CCCCC1	none
O=C(N[C@@H](Cc1ccccc1)C(=O)N1CCC2CCN(S(=O)(=O)c3ccccc3)CC21)[C@@H]1CCCN1 (some centres not stated)	none
O=C(COc1ccc(S(=O)(=O)N2CCCC2)cc1Cl)NCc1ccc2c(c1)OCO2	TTR transcr act 13.5
Cc1ccc(OCc2nc(-c3ccccn3)no2)c(Br)c1	TTR transcr act 14
CCOC(=O)c1c(C)nc(-c2ccccc2)nc1NC(=O)CC	none
CC(=O)c1sc2nc(-c3ccc(C)cc3)c3c(c2c1N)CCCC3	none
C[C@]12C(=O)N(c3ccccc3)C(=O)N1[C@H]1c3ccccc3OC[C@@H]1[C@H]2c1ccccc1	TTR transcr act 11
